Source: PubChem BioAssay (EPA / NIEHS)
Results filed as inconclusive are left out. Calls of active or inactive are those of the source. How the source made its calls, unless noted: active means hit-call score of the fitted dose curve at least 0.9, where 1 is the maximum; inactive means score below 0.9.

Legend:
[1] = TOX21_p53_BLA_p2_viability: Viability Assessment in the Tox21 HCT-116 p53 Agonism Beta-lactamase Assay, Phase 2 (AID 2283591; active means hit-call score of the fitted dose curve at least 0.9, where 1 is the maximum;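 further: compound exposure lasted 16 h at 37 °C; actives lower the ATP signal meaning cytotoxicity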)
Procedure, shortened: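 HCT-116 p53-bla cells (4000/well) rested 5 h at 37C, then received compounds in DMSO (217-fold dilution) for 16 h at 37C, 5% CO2. After the CCF4 read, CellTiter-Glo was added; ATP luminescence was read after 30 min at room temperature.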

[2] = molecular target: Cellular tumor antigen p53 (Homo sapiens) (UniProt P04637); experiment: TOX21_p53_BLA_p2_ratio: Tox21 HCT-116 p53 Agonism Beta-lactamase Assay, Ratio, Phase 2 (AID 2283592; active means hit-call score of the fitted dose curve at least 0.9, where 1 is the maximum)
Procedure, shortened: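 Human colon HCT116 cells with an inducible p53 beta-lactamase reporter are exposed to test chemicals for 16 h at 37C. Reporter induction is read as the 460/530 nm emission ratio after CCF4-AM loading, normalized to DMSO.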

[3] = TOX21_p53_BLA_p3_viability: Viability Assessment in the Tox21 HCT-116 p53 Agonism Beta-lactamase Assay, Phase 3 (AID 2283593; active means hit-call score of the fitted dose curve at least 0.9, where 1 is the maximum;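 further: cells exposed to compound for 16 h before reading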)
Procedure, shortened: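 HCT-116 cells (4000/well) rested 5 h at 37C, then got DMSO compounds by pin tool (217-fold dilution) for 16 h at 37C, 5% CO2. After the bla read, CellTiter-Glo was added and luminescence read at 30 min, room temperature.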

[4] = molecular target: Cellular tumor antigen p53 (Homo sapiens) (UniProt P04637); experiment: TOX21_p53_BLA_p3_ratio: Tox21 HCT-116 p53 Agonism Beta-lactamase Assay, Ratio, Phase 3 (AID 2283596; active means hit-call score of the fitted dose curve at least 0.9, where 1 is the maximum)
Procedure, shortened: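 HCT116 p53-bla cells (4000/well) given compound in DMSO (217-fold dilution) after 5 h, incubated 16 h at 37C. CCF4-AM substrate 2 h at room temperature; 460/530 nm emission ratio, gain fitted against DMSO.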

[5] = TOX21_p53_BLA_p4_viability: Viability Assessment in the Tox21 HCT-116 p53 Agonism Beta-lactamase Assay, Phase 4 (AID 2283597; active means hit-call score of the fitted dose curve at least 0.9, where 1 is the maximum;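 further: hits lower the luminescence signal meaning cytotoxicity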)
Procedure, shortened: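 Luminescent ATP readout (CellTiter-Glo, 30 min, room temperature) in the same wells as the p53 bla ratio. HCT116 cells were treated for 16 h at 37C with DMSO-dissolved compounds.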

[6] = molecular target: Cellular tumor antigen p53 (Homo sapiens) (UniProt P04637); experiment: TOX21_p53_BLA_p5_ratio: Tox21 HCT-116 p53 Agonism Beta-lactamase Assay, Ratio, Phase 5 (AID 2283599; active means hit-call score of the fitted dose curve at least 0.9, where 1 is the maximum)
Procedure, shortened: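 HCT-116 cells carrying a p53-inducible beta-lactamase reporter were seeded at 4000 cells/well and dosed after 5 h with compound in DMSO (217-fold dilution). After 16 h at 37C, CCF4-AM substrate was added for 2 h, and the 460/530 nm emission ratio was scored as gain-of-signal versus DMSO.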

[7] = TOX21_p53_BLA_p5_viability: Viability Assessment in the Tox21 HCT-116 p53 Agonism Beta-lactamase Assay, Phase 5 (AID 2283600; active means hit-call score of the fitted dose curve at least 0.9, where 1 is the maximum)
Procedure, shortened: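 Seeded cells (4000/well) settle 5 h before compound addition. Plates then incubate 16 h at 37C, receive FRET substrate for 2 h, and finally CellTiter-Glo, with luminescence measured after a 30 min room-temperature incubation.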

[8] = molecular target: Cellular tumor antigen p53 (Homo sapiens) (UniProt P04637); experiment: TOX21_p53_BLA_p4_ratio: Tox21 HCT-116 p53 Agonism Beta-lactamase Assay, Ratio, Phase 4 (AID 2283601; active means hit-call score of the fitted dose curve at least 0.9, where 1 is the maximum)
Procedure, shortened: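 HCT116 cells carrying an inducible beta-lactamase reporter were plated at 4000 cells/well, rested 5 h, then exposed to compounds in DMSO (217-fold dilution) for 16 h at 37C. CCF4-AM substrate was loaded 2 h at room temperature; 460/530 nm emission ratio scored gain-of-signal versus DMSO.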

[9] = CCTE_Shafer_MEA_acute_firing_rate_mean: CCTE's Neural Acute Assay for Mean Firing Rate, Shafer Lab (AID 2284009);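 further: analyzed for loss of signal so actives lower firing rate relative to DMSO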
Procedure, shortened: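 Read-out: well-mean spike rate (spikes/recording length/electrodes), % change from 40 min pre-dose baseline to 40 min with compound. Rat cortical cultures, DIV 13 or 15, 37 C; 0.03-40 uM; DMSO as negative control.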

[10] = CCTE_Shafer_MEA_acute_burst_duration_mean: CCTE's Neural Acute Assay for Mean Burst Duration, Shafer Lab (AID 2284014);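 further: hits are decreases in mean burst duration relative to DMSO controls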
Procedure, shortened: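 Primary rat cortical neurons on 16-electrode MEA wells, treated on DIV 13 or 15 with compound (0.03-40 uM; ≥3 wells each). 40-min baseline and 40-min exposure recordings at 37 C; percent change in mean burst duration per well versus DMSO.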

[11] = CCTE_Shafer_MEA_acute_per_burst_spike_number_mean: CCTE's Neural Acute Assay for Average Number of Spikes Per Burst, Shafer Lab (AID 2284015);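 further: hits are decreases in mean spikes per burst versus baseline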
Procedure, shortened: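 Read-out: percent change in mean spikes per burst, each well's post-exposure 40-min recording versus its own 40-min baseline. Rat cortical cultures, DIV 13 or 15, compounds 0.03-40 uM; DMSO is negative control, loss-of-signal fitting.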

[12] = CCTE_Shafer_MEA_acute_interburst_interval_mean: CCTE's Neural Acute Assay for Mean Interburst Interval, Shafer Lab (AID 2284016);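 further: percent change of mean interburst interval versus each well's own pre-dose baseline; curves fitted for decrease in interburst interval relative to DMSO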
Procedure, shortened: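 Rat cortical cultures, DIV 13/15; 20 min equilibration, 40 min baseline, compound 0.03-40 uM, 40 min re-recording, 37 C. Spikes detected at 8x rms noise (300-5000 Hz band-pass). Endpoint: % change in interburst interval, fitted in loss direction vs DMSO.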

[13] = CCTE_Shafer_MEA_acute_burst_percentage_mean: CCTE's Neural Acute Assay for Percentage of Spikes in a Burst, Shafer Lab (AID 2284017)
Procedure, shortened: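 Rat cortical cultures, DIV 13/15, 37 C. Spikes detected at 8x rms noise (300-5000 Hz band-pass). Burst spikes/total spikes averaged across electrodes per well; % change post- vs pre-treatment (40 min each), loss-of-signal fit vs DMSO.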

[14] = CCTE_Shafer_MEA_acute_burst_percentage_std: CCTE's Neural Acute Assay for Standard Deviation of Burst Percentage, Shafer Lab (AID 2284018);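 further: fitted in the negative direction so actives lower burst percentage SD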
Procedure, shortened: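 Primary rat cortical neurons on 16-electrode MEA wells were recorded 40 min at baseline (DIV 13 or 15), then 40 min after compound (0.03-40 uM), at 37 C. Well value is SD across electrodes of spikes-in-bursts/total spikes; endpoint is percent change, DMSO-referenced.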

[15] = CCTE_Shafer_MEA_acute_per_network_burst_spike_number_mean: CCTE's Neural Acute Assay for Average Number of Spikes in a Network Burst, Shafer Lab (AID 2284019)
Procedure, shortened: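 Primary rat cortical neurons on 16-electrode MEA wells, DIV 13 or 15, 37 C; 40-min baseline then 40-min recording with compound (0.03-40 uM). Spikes per network burst (total spikes/number of bursts) expressed as percent change from baseline, DMSO reference.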

[16] = CCTE_Shafer_MEA_acute_per_network_burst_spike_number_std: CCTE's Neural Acute Assay for Standard Deviation of Number of Spikes in a Network Burst, Shafer Lab (AID 2284020);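 further: fitted for decrease in spike-number SD versus DMSO so actives lower it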
Procedure, shortened: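 Primary rat cortical neurons on 48-well MEAs (16 electrodes/well) recorded at DIV 13 or 15: 40-min baseline, then 40 min with compound (0.03-40 uM), 37 C. Value is percent change in SD of spikes per network burst, relative to DMSO.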

[17] = CCTE_Shafer_MEA_acute_per_network_burst_electrodes_number_mean: CCTE's Neural Acute Assay for Mean Number of Electrodes in a Network Burst, Shafer Lab (AID 2284021);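 further: curves fitted for decreases only so hits reduce electrodes per burst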
Procedure, shortened: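 Percent change from baseline in average electrode count per network burst, rat cortical cultures on 48-well MEAs; 40-min recordings each side of exposure, DIV 13 or 15; threshold 8x rms noise; DMSO as negative control.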

[18] = CCTE_Shafer_MEA_acute_network_burst_percentage: CCTE's Neural Acute Assay for Percentage of Network Bursts, Shafer Lab (AID 2284022);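 further: curves fitted for loss so actives lower network burst percentage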
Procedure, shortened: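 On DIV 13 or 15, at least three wells of rat cortical neurons per compound are dosed at 0.03-40 uM. Spontaneous firing is detected at 8x rms noise for 40 min before and after dosing at 37 C. The percent change in network-burst spike share is reported.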

[19] = CCTE_Shafer_MEA_acute_cross_correlation_area: CCTE's Neural Acute Assay for Area of Cross Correlation, Shafer Lab (AID 2284024);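 further: area under pooled inter-electrode spike cross-correlation near zero lag as percent change from own baseline; curves fitted for loss of cross-correlation area so actives lower synchrony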
Procedure, shortened: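 Extracellular recordings from cultured rat cortical neurons measure network synchrony as cross-correlation area; each well's post-compound value (0.03-40 uM, 40 min) is compared with its own 40 min baseline to give percent change.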

[20] = CCTE_Shafer_MEA_acute_cross_correlation_HWHM: CCTE's Neural Acute Assay for Cross Correlation at Half Width at Half Maximum, Shafer Lab (AID 2284026);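 further: spontaneous network firing of rat primary cortical neurons on multiwell microelectrode arrays; percent change per well from pre-dose baseline in spike cross-correlogram half width; hits are a decrease in cross-correlogram half width relative to DMSO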
Procedure, shortened: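 Percent change in cross-correlogram half width at half maximum, narrower meaning more synchrony, was derived per well from paired 40-min recordings before and during exposure to 0.03-40 uM compound in rat cortical cultures at 37 C.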

[21] = CCTE_Shafer_MEA_acute_synchrony_index: CCTE's Neural Acute Assay for Synchrony, Shafer Lab (AID 2284027);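 further: network synchrony index of spontaneous spiking in primary rat cortical neurons on MEAs; fitted for loss of signal so actives lower synchrony relative to DMSO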
Procedure, shortened: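 Primary rat cortical neurons on 48-well MEAs, dosed at 0.03–40 uM on DIV 13 or 15. Spikes are recorded for 40 min at 37C before and after exposure, and synchrony index (0–1) is expressed as percent change from baseline per well.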

[22] = CCTE_Shafer_MEA_dev_per_burst_spike_percent: CCTE's Neural Network Formation Assay for Percent of Spikes in a Burst, Shafer Lab (AID 2284032)
Procedure, shortened: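 Rat primary cortical neurons on 16-electrode MEA wells, dosed from plating day 0 for 12 days with renewal on DIV 5 and 9; spikes-in-bursts percentage averaged over bursting electrodes, collapsed as AUC across days 5, 7, 9, 12; loss direction versus DMSO.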

[23] = CCTE_Shafer_MEA_dev_active_electrodes_number: CCTE's Neural Network Formation Assay for Number of Active Electrodes, Shafer Lab (AID 2284040; active means hit-call score of the fitted dose curve at least 0.9, where 1 is the maximum)
Procedure, shortened: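 Primary rat cortical neurons on 16-electrode MEA wells, exposed from day 0 through day 12 with compound renewed at DIV 5 and 9 feeds. Active electrodes (mean firing ≥5 spikes/min) counted at DIV 5, 7, 9, 12; trapezoidal AUC across days, loss-of-signal versus DMSO.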

[24] = CCTE_Shafer_MEA_dev_burst_rate: CCTE's Neural Network Formation Assay for Burst Rate, Shafer Lab (AID 2284042)
Procedure, shortened: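 Cells plated, treated day 0; recorded DIV 5, 7, 9, 12; fed and re-treated DIV 5, 9. Endpoint: bursts per recording time, active-electrode well mean, trapezoidal AUC, fitted in decreasing direction against DMSO baseline.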

[25] = CCTE_Shafer_MEA_dev_bursting_electrodes_number: CCTE's Neural Network Formation Assay for Number of Bursting Electrodes, Shafer Lab (AID 2284043; active means hit-call score of the fitted dose curve at least 0.9, where 1 is the maximum)
Procedure, shortened: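 Primary rat cortical neurons were cultured on PEI-coated 48-well MEA plates (16 electrodes/well) and exposed from plating through day 12, with compound renewed at feeds on DIV 5 and 9. Electrodes bursting ≥1 per 2 min were counted on DIV 5, 7, 9, 12; trapezoidal AUC taken.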

[26] = CCTE_Shafer_MEA_dev_burst_duration_mean: CCTE's Neural Network Formation Assay for Mean Burst Duration, Shafer Lab (AID 2284045)
Procedure, shortened: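 Primary rat cortical neurons on PEI-coated 16-electrode MEA wells, exposed from plating through day 12 with compound renewed at DIV 5 and 9; spontaneous activity recorded days 5, 7, 9, 12. Well-mean burst duration collapsed as trapezoidal AUC, fitted for loss versus DMSO.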

[27] = CCTE_Shafer_MEA_dev_interburst_interval_mean: CCTE's Neural Network Formation Assay for Mean Interburst Interval, Shafer Lab (AID 2284046);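 further: well-mean interburst interval of bursting electrodes as AUC over four recording days; curve fitted for decrease in interburst interval relative to DMSO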
Procedure, shortened: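 Developing rat cortical networks on 48-well MEAs receive compound from the day of plating. Burst intervals from each active electrode are averaged per well, and AUC over the recording days is fitted in the negative direction against DMSO.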

[28] = CCTE_Shafer_MEA_dev_inter_network_spike_interval_mean: CCTE's Neural Network Formation Assay for Mean Inter-network Spike Interval, Shafer Lab (AID 2284047)
Procedure, shortened: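 Rat cortical cultures, 1.5 x 10^5 cells/well on 48-well MEA plates; continuous exposure days 0–12, medium and compound refreshed DIV 5, 9. Mean time between consecutive network-spike peaks; AUC across DIV 5/7/9/12; DMSO baseline, negative fitting direction.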

[29] = CCTE_Shafer_MEA_dev_network_spike_number: CCTE's Neural Network Formation Assay for Number of Network Spikes, Shafer Lab (AID 2284048);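 further: synchronized bursts across electrodes counted on days 5 7 9 12 and integrated as AUC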
Procedure, shortened: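 Primary rat cortical neurons were seeded at 1.5 x 10^5 cells/well on PEI-coated 16-electrode MEA wells with laminin, exposed from plating day 0, compound renewed at DIV 5 and 9. Network spikes were recorded on days 5, 7, 9, 12 and summarized as trapezoidal AUC versus DMSO.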

[30] = CCTE_Shafer_MEA_dev_network_spike_peak: CCTE's Neural Network Formation Assay for Mean Number of Electrodes in Network Spike, Shafer Lab (AID 2284049)
Procedure, shortened: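 Continuous 12-day exposure of rat cortical cultures, starting at plating, on MEA plates. Endpoint: electrodes participating in network-spike peaks, AUC across DIV 5–12, DMSO as negative control.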

[31] = CCTE_Shafer_MEA_dev_spike_duration_mean: CCTE's Neural Network Formation Assay for Mean Spike Duration, Shafer Lab (AID 2284051);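 further: mean network spike duration pooled as area under curve over DIV 5 to 12 recordings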
Procedure, shortened: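 Readout is the average length of network spikes, clustered firing across electrodes, summed over DIV 5, 7, 9 and 12 as area under the curve. Neurons from rat cortex developed networks on MEA plates under continuous 12-day exposure.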

Measured: outcome

Chain of Cellular tumor antigen p53 (Homo sapiens) (P04637 whole entry, looked up): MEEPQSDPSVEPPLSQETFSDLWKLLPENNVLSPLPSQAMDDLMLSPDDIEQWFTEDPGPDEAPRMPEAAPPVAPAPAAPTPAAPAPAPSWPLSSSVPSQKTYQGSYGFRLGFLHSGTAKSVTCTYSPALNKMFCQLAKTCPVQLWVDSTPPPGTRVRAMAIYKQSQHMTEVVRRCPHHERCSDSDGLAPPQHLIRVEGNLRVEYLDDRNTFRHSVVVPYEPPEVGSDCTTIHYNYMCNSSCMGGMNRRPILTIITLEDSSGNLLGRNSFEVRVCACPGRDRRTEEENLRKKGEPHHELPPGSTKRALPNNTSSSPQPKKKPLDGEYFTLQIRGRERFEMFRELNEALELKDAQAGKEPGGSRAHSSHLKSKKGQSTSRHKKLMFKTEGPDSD

CC1(C)S[C@@H]2[C@H](NC(=O)[C@H](N)c3ccc(O)cc3)C(=O)N2[C@H]1C(=O)O
inactive: all assays above
